# According to PubChem BioAssay AID779 (Sanford-Burnham Center for Chemical Genomics, 2007):
# A number with no mark means an inactive call. The rule behind the calls is not given here.
# Test: PLAP enzyme activity inhibition – biochemical, colorimetric, counter-screen, dose response (AID 779)
# Conditions: colorimetric OD read-out
row,SMILES,IC50 [µM]
1,CCN(CCCNC(=O)CN(C)S(=O)(=O)c1cccc2nsnc12)c1cccc(C)c1,> 50
2,CCOC(=O)c1c(NC(=S)Nc2ccccc2)sc2c1CCN(CCc1ccccc1)C2,> 50
3,CCOC(=O)C(C(=O)OCC)c1cc(Br)c2noc3c2c1C(=O)c1ccccc1-3,> 50
4,O=C(O)c1ccccc1C(=O)NNc1ccc(F)cc1,> 50
5,CCCSC1=N/C(=C\C=C\c2ccco2)C(=O)S1,> 50
6,C=CCOC(=O)c1cc(-c2ccc(/C=C3\C(=O)NC(=O)C(C#N)=C3C)o2)ccc1Cl,> 50
7,CCc1cccc2c(C(=O)CSc3nnc(-c4ccoc4C)n3C)c[nH]c12,> 50
8,CCOC(=O)c1cc(OC(=O)c2ccccc2OC)n(-c2ccccc2)n1,> 50
9,Cc1ccc(-n2c(C)nc3oc4ccccc4c(=O)c3c2=O)cc1,> 50
10,O=[N+]([O-])c1ccc(N(c2ccccc2)c2ccccc2)cc1,> 50
11,COc1ccccc1N1CSC2=C(C#N)C(c3ccc(SC)cc3)CC(=O)N2C1 (stereo unspecified),> 50
12,O=C(O)c1ccc(CN(c2ccccn2)S(=O)(=O)c2ccccc2)cc1,> 50
13,CCCOc1ccc(-c2nn(-c3ccccc3)cc2/C=C2\SC(=S)N(C3CCS(=O)(=O)C3)C2=O)cc1 (stereo unspecified),> 50
14,CC(C)C1Cc2c(C#N)c(N)sc(=S)c2CO1 (stereo unspecified),> 50
15,CC1CCCN(c2nc3ccccc3nc2C(C#N)C(=O)OC2CCCCC2)C1 (stereo unspecified),> 50
16,CC(C)C(C(=O)O)N1C(=O)/C(=C/C=C/c2ccco2)SC1=S (stereo unspecified),> 50

row,SMILES,IC50 [µM]
1,CCN(CC)CCCN(Cc1cc2cc3c(cc2[nH]c1=O)OCCO3)C(=O)Nc1ccccc1,> 50
2,COc1ccc(S(=O)(=O)Nc2cc(Sc3ncn[nH]3)c(O)c3ccccc23)cc1,> 50
3,CCCn1nc(-c2ccccc2)c2nc3ccccc3nc21,> 50
4,Cc1occc1-c1nnc(SCC(=O)Nc2ccccc2-c2ccccc2)n1C,> 50
5,COc1ccc(N(C(=O)c2ccco2)S(=O)(=O)c2cc(Cl)c(Cl)cc2Cl)cc1,> 50
6,Cc1ccc(C2=N/C(=C\c3cccs3)C(=O)N2Nc2ccccc2)cc1,> 50
7,CCn1nc(-c2ccccc2)c2nc3ccccc3nc21,> 50
8,COc1ccc(C(c2nnnn2Cc2cccs2)N2CCN(c3ccccc3F)CC2)cc1 (stereo unspecified),> 50
9,Cc1cc2cc(CNC(=O)c3ccc(S(=O)(=O)N4CCCCC4)cc3)ccc2n1C,> 50
10,CCn1c(COc2ccccc2C)nnc1SCC(=O)Nc1cc(C)on1,> 50
11,O=[N+]([O-])c1ccc(N2N=C(c3ccco3)CC2c2ccccc2)cc1 (stereo unspecified),> 50
12,CCCCN(CCCC)C1=Nc2ccccc2N/C1=C(/C#N)C(=O)OCC,> 50
13,Cc1ccc2cc(/C=C3\N=C(c4ccccc4)OC3=O)c(N3CCOCC3)nc2c1,> 50
14,Cc1ccc(C)c(N(CC(=O)N/N=C/c2ccc(-c3ccc([N+](=O)[O-])cc3)o2)S(=O)(=O)c2ccccc2)c1,> 50
15,COc1ccc2oc(/C=C/N(C)C)c(C(=O)c3ccc(Cl)cc3)c2c1,> 50
